About 2,000 (36%) of roughly 5,500 compounds were called active. Inconclusive results (about 18%) are left out. No stated cut-off is given here; in the data, active means normalized growth mostly below about 0.91 (no sharp cut-off); inconclusive means no clear call, values can overlap the other calls; inactive means mostly above about 0.92. The list shows a part of the results.
Assay: chemical genetic growth profiling, strain panel (AID 1159580);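 further: tested at 20 µM; growth read once vehicle control cultures reached saturation at 30 °C; 1 = growth at the plate median or of vehicle wells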
Conditions: growth OD

Measured: normalized growth

O=C(O)CCC(=O)OC[C@@H](NC(=O)C(Cl)Cl)[C@H](O)c1ccc([N+](=O)[O-])cc1
inactive: S. cerevisiae deletion strains, locus YJR043C, strain POL32, stronger effect = lower value 0.977 | S. cerevisiae deletion strains, locus YJR066W, strain TOR1, stronger effect = lower value 0.981 | S. cerevisiae deletion strains, locus YKL009W, strain mrt4, stronger effect = lower value 1 | S. cerevisiae deletion strains, locus YKL068W, stronger effect = lower value 0.962 | S. cerevisiae deletion strains, locus YKL085W, strain MDH1 (second series), stronger effect = lower value 0.99 | S. cerevisiae deletion strains, locus YKL085W, strain MDH1, stronger effect = lower value 0.99 | S. cerevisiae deletion strains, locus YKL160W, strain elf1, stronger effect = lower value 0.98 | S. cerevisiae deletion strains, locus YKL190W, strain CNB1, stronger effect = lower value 0.993 | S. cerevisiae deletion strains, locus YKR001C, strain vps1, stronger effect = lower value 0.967 | S. cerevisiae deletion strains, locus YKR026C, strain gcn3, stronger effect = lower value 0.984 | S. cerevisiae deletion strains, locus YKR091W, strain srl3, stronger effect = lower value 0.971 | S. cerevisiae deletion strains, locus YLL001W, strain dnm1, stronger effect = lower value 0.937 | S. cerevisiae deletion strains, locus YLL026W, stronger effect = lower value 0.974 | S. cerevisiae deletion strains, locus YLL041C, strain sdh2, stronger effect = lower value 0.993 | S. cerevisiae deletion strains, locus YLR027C, strain aat2, stronger effect = lower value 0.99 | S. cerevisiae deletion strains, locus YLR039C, strain RIC1, stronger effect = lower value 0.964 | S. cerevisiae deletion strains, locus YLR058C, strain SHM2, stronger effect = lower value 0.976 | S. cerevisiae deletion strains, locus YLR102C, strain apc9, stronger effect = lower value 0.977 | S. cerevisiae deletion strains, locus YLR113W, strain HOG1, stronger effect = lower value 0.973 | S. cerevisiae deletion strains, locus YLR221C, strain rsa3, stronger effect = lower value 0.918 | S. cerevisiae deletion strains, locus YLR258W, strain gsy2, stronger effect = lower value 0.984 | S. cerevisiae deletion strains, locus YLR262C, strain YPT6 (second series), stronger effect = lower value 0.966 | S. cerevisiae deletion strains, locus YLR262C, strain YPT6, stronger effect = lower value 0.866 | S. cerevisiae deletion strains, locus YLR268W, strain sec22, stronger effect = lower value 0.974 | S. cerevisiae deletion strains, locus YLR320W, strain mms22, stronger effect = lower value 0.944 | S. cerevisiae deletion strains, locus YLR330W, strain CHS5, stronger effect = lower value 0.985 | S. cerevisiae deletion strains, locus YLR342W, strain FKS1 (second series), stronger effect = lower value 1.01 | S. cerevisiae deletion strains, locus YLR342W, strain FKS1, stronger effect = lower value 0.986 | S. cerevisiae deletion strains, locus YLR357W, strain rsc2, stronger effect = lower value 1 | S. cerevisiae deletion strains, locus YLR370C, strain arc18, stronger effect = lower value 0.944 | S. cerevisiae deletion strains, locus YLR371W, strain rom2, stronger effect = lower value 0.979 | S. cerevisiae deletion strains, locus YLR384C, strain iki3, stronger effect = lower value 0.987 | S. cerevisiae deletion strains, locus YLR418C, strain cdc73, stronger effect = lower value 0.974 | S. cerevisiae deletion strains, locus YML016C, strain PPZ1, stronger effect = lower value 0.979 | S. cerevisiae deletion strains, locus YML032C, strain rad52, stronger effect = lower value 0.968 | S. cerevisiae deletion strains, locus YML120C, strain ndi1, stronger effect = lower value 0.936 | S. cerevisiae deletion strains, locus YML124C, strain tub3, stronger effect = lower value 0.994 | S. cerevisiae deletion strains, locus YMR058W, strain fet3, stronger effect = lower value 0.983 | S. cerevisiae deletion strains, locus YMR078C, strain ctf18, stronger effect = lower value 0.978 | S. cerevisiae deletion strains, locus YMR125W, strain sto1, stronger effect = lower value 0.962 | S. cerevisiae deletion strains, locus YMR129W, stronger effect = lower value 0.988 | S. cerevisiae deletion strains, locus YMR205C, strain PFK2, stronger effect = lower value 1.01 | S. cerevisiae deletion strains, locus YMR223W, strain ubp8, stronger effect = lower value 0.997 | S. cerevisiae deletion strains, locus YMR231W, strain pep5, stronger effect = lower value 0.996 | S. cerevisiae deletion strains, locus YMR263W, strain SAP30, stronger effect = lower value 1.01 | S. cerevisiae deletion strains, locus YMR307W, strain GAS1, stronger effect = lower value 1.05 | S. cerevisiae deletion strains, locus YNL067W, strain RPL9B, stronger effect = lower value 1.03 | S. cerevisiae deletion strains, locus YNL071W, strain lat1, stronger effect = lower value 0.989 | S. cerevisiae deletion strains, locus YNL153C, strain GIM3, stronger effect = lower value 1.02 | S. cerevisiae deletion strains, locus YNL183C, strain NPR1, stronger effect = lower value 0.93 | S. cerevisiae deletion strains, locus YNL209W, strain ssb2, stronger effect = lower value 0.971 | S. cerevisiae deletion strains, locus YNL233W, strain BNI4, stronger effect = lower value 1.02 | S. cerevisiae deletion strains, locus YNL248C, strain rpa49, stronger effect = lower value 1.02 | S. cerevisiae deletion strains, locus YNL271C, strain bni1, stronger effect = lower value 0.97 | S. cerevisiae deletion strains, locus YNL298W, strain CLA4, stronger effect = lower value 0.983 | S. cerevisiae deletion strains, locus YNL307C, strain MCK1, stronger effect = lower value 0.99 | S. cerevisiae deletion strains, locus YNL322C, strain KRE1 (second series), stronger effect = lower value 0.962 | S. cerevisiae deletion strains, locus YNR049C, strain mso1, stronger effect = lower value 0.972 | S. cerevisiae deletion strains, locus YNR052C, strain pop2, stronger effect = lower value 0.989 | S. cerevisiae deletion strains, locus YOL006C, strain TOP1, stronger effect = lower value 1.15 | S. cerevisiae deletion strains, locus YOL012C, strain htz1 0.661 | S. cerevisiae deletion strains, locus YOL147C, strain pex11, stronger effect = lower value 0.988 | S. cerevisiae deletion strains, locus YOR001W, strain rrp6, stronger effect = lower value 1.04 | S. cerevisiae deletion strains, locus YOR061W, strain CKA2, stronger effect = lower value 0.967 | S. cerevisiae deletion strains, locus YOR069W, strain VPS5, stronger effect = lower value 0.967 | S. cerevisiae deletion strains, locus YOR070C, strain gyp1, stronger effect = lower value 0.999 | S. cerevisiae deletion strains, locus YOR080W, strain dia2, stronger effect = lower value 0.98 | S. cerevisiae deletion strains, locus YOR083W, strain WHI5, stronger effect = lower value 0.978 | S. cerevisiae deletion strains, locus YOR106W, strain vam3, stronger effect = lower value 0.998 | S. cerevisiae deletion strains, locus YOR136W, strain idh2, stronger effect = lower value 0.984 | S. cerevisiae deletion strains, locus YOR144C, strain elg1, stronger effect = lower value 0.988 | S. cerevisiae deletion strains, locus YOR184W, strain ser1, stronger effect = lower value 0.987 | S. cerevisiae deletion strains, locus YOR231W, strain MKK1, stronger effect = lower value 0.971 | S. cerevisiae deletion strains, locus YOR265W, strain rbl2, stronger effect = lower value 0.976 | S. cerevisiae deletion strains, locus YOR270C, strain vph1, stronger effect = lower value 0.987 | S. cerevisiae deletion strains, locus YOR290C, strain snf2, stronger effect = lower value 0.928 | S. cerevisiae deletion strains, locus YOR316C, strain cot1, stronger effect = lower value 0.97 | S. cerevisiae deletion strains, locus YPL051W, strain arl3, stronger effect = lower value 0.998 | S. cerevisiae deletion strains, locus YPL078C, strain atp4, stronger effect = lower value 0.988 | S. cerevisiae deletion strains, locus YPL106C, strain sse1, stronger effect = lower value 0.944 | S. cerevisiae deletion strains, locus YPL240C, strain hsp82, stronger effect = lower value 0.995 | S. cerevisiae deletion strains, locus YPL256C, strain CLN2, stronger effect = lower value 0.981 | S. cerevisiae deletion strains, locus YPR119W, strain clb2, stronger effect = lower value 0.982 | S. cerevisiae deletion strains, locus YPR141C, strain kar3, stronger effect = lower value 0.975 | S. cerevisiae deletion strains, locus YPR163C, strain tif3, stronger effect = lower value 0.983 | S. cerevisiae deletion strains, locus YPR167C, strain met16, stronger effect = lower value 0.991 | S. cerevisiae deletion strains, strain wtn01, stronger effect = lower value 1 | S. cerevisiae strains, strain wild type, stronger effect = lower value 0.984

Source: PubChem BioAssay AID1159580 (chemical genetic matrix, 2015)
